According to the supplement of paper PMC11732987, “Enantioselective OTUD7B fragment discovery through chemoproteomics screening and high-throughput optimisation” (Communications Chemistry, 2025):

Key:
Test in all cases: log2 ratio of Biotin-Ahx-Ub-VS probe labelling (fragment/DMSO); higher = less target engagement (more negative = stronger competition), active = hit call of the paper (q ≤ 0.05, log2 ratio ≤ -1)
Conditions in all cases: compound concentration: 200 uM; treatment time: 3 h
[1] = biological target: T1, OTUD6B (UniProt Q8N6M0)
T1 sequence (whole entry): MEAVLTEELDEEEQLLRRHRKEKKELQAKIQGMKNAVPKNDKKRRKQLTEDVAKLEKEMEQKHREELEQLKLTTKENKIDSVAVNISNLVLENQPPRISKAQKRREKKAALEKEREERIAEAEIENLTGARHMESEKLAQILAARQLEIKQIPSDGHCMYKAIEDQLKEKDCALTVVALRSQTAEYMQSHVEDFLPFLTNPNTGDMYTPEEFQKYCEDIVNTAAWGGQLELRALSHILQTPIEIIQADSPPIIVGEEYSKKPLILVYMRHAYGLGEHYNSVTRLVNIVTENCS
In short: (§1)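 The table lists average log2 ratios of fragment over vehicle, from an unpaired t-test on global-median-normalised Spectronaut label-free quantities. Proteins with ≥2 unique peptides were used. Samples were HEK293T lysate (495 µg) treated in triplicate with fragment at 200 µM or vehicle for 3 h, then with Biotin-Ahx-Ub-VS (0.5 µM final) for 1 h, with labelled DUBs NeutrAvidin-enriched and run by diaPASEF LC-MS/MS.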

[2] = biological target: T2, OTUD7B (UniProt Q6GQQ9)
T2 sequence (whole entry): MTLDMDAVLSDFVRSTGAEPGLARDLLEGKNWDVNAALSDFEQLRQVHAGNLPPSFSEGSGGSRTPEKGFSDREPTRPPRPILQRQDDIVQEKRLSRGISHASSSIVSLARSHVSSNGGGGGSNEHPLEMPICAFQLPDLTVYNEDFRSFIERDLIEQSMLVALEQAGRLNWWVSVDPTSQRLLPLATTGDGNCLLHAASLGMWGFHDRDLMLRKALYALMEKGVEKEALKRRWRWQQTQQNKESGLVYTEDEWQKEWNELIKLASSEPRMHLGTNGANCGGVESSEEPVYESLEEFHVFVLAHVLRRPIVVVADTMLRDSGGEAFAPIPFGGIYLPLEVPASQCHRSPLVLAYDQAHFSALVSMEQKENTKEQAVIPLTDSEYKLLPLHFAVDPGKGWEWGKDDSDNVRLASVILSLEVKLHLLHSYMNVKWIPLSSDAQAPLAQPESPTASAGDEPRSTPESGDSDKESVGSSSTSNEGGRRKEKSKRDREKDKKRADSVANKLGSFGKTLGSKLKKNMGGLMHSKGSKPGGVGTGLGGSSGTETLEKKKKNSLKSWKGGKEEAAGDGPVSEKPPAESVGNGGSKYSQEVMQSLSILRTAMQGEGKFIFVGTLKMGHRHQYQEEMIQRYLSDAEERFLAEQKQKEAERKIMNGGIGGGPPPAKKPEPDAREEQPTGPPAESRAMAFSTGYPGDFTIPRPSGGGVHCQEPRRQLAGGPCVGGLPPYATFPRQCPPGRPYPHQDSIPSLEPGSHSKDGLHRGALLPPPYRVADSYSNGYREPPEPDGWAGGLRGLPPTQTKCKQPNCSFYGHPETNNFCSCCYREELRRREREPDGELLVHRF
In short: as §1

[3] = biological target: PRPF8 (UniProt Q6P2Q9)
In short: as §1

[4] = biological target: T3, PSMD7 (UniProt P51665)
T3 sequence (whole entry): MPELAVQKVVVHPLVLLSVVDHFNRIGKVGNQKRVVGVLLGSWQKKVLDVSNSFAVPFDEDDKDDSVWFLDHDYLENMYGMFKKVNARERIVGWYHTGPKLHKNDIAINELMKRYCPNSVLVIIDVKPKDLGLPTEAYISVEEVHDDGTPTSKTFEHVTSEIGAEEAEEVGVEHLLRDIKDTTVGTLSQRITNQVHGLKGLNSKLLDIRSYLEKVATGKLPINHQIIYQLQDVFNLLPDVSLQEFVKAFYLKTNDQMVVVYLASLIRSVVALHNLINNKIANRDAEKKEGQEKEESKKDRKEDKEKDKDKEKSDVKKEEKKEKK
In short: as §1

[5] = biological target: UCHL1 (UniProt P09936)
In short: as §1

[6] = biological target: T4, UCHL3 (UniProt P15374)
T4 sequence (whole entry): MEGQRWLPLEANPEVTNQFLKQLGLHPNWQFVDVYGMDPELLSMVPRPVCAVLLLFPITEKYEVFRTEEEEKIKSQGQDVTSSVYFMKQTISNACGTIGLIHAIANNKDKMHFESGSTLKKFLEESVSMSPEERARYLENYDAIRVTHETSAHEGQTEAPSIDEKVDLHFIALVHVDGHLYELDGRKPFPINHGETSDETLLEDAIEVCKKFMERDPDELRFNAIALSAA
In short: as §1

[7] = biological target: T5, UCHL5 (UniProt Q9Y5K5)
T5 sequence (whole entry): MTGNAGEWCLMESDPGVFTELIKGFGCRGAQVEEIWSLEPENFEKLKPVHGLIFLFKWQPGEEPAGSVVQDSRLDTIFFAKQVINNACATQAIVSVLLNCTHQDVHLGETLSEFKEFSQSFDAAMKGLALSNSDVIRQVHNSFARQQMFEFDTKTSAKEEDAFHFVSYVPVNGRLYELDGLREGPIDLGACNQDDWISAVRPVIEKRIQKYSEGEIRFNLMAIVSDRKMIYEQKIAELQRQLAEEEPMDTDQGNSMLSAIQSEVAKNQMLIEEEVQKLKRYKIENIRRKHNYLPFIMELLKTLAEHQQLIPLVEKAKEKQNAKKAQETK
In short: as §1

[8] = biological target: USP10 (UniProt Q14694)
In short: as §1

[9] = biological target: T6, USP15 (UniProt Q9Y4E8)
T6 sequence (whole entry): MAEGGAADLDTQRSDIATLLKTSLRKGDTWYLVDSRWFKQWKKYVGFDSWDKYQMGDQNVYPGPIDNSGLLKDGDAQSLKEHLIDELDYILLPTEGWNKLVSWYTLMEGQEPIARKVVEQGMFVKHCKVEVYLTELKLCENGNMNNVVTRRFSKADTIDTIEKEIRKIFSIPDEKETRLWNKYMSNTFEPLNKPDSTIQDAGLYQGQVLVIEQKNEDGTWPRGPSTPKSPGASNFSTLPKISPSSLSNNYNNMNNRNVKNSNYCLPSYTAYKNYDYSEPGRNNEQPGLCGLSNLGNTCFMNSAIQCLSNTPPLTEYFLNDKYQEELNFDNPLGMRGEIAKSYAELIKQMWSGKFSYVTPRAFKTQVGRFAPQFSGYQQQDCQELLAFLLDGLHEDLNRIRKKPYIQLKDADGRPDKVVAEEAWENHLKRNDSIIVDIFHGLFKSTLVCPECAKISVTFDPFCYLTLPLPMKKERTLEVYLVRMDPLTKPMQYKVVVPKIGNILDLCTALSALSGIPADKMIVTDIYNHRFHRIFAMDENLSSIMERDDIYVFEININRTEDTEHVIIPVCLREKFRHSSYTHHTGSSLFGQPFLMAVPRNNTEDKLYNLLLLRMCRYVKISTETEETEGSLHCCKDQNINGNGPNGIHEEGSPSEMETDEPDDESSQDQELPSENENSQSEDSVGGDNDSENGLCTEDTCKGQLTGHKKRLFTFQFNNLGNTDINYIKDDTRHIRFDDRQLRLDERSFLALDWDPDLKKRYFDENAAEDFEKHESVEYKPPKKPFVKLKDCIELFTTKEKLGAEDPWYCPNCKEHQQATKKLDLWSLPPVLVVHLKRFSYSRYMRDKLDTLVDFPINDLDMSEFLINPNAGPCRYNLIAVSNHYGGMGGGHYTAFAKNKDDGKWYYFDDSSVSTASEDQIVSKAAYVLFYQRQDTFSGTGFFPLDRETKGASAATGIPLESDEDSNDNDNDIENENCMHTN
In short: as §1

[10] = biological target: USP16 (UniProt Q9Y5T5)
In short: as §1

Measured: log2 ratio of Biotin-Ahx-Ub-VS probe labelling

Sequence of USP16 (Q9Y5T5 whole entry, looked up): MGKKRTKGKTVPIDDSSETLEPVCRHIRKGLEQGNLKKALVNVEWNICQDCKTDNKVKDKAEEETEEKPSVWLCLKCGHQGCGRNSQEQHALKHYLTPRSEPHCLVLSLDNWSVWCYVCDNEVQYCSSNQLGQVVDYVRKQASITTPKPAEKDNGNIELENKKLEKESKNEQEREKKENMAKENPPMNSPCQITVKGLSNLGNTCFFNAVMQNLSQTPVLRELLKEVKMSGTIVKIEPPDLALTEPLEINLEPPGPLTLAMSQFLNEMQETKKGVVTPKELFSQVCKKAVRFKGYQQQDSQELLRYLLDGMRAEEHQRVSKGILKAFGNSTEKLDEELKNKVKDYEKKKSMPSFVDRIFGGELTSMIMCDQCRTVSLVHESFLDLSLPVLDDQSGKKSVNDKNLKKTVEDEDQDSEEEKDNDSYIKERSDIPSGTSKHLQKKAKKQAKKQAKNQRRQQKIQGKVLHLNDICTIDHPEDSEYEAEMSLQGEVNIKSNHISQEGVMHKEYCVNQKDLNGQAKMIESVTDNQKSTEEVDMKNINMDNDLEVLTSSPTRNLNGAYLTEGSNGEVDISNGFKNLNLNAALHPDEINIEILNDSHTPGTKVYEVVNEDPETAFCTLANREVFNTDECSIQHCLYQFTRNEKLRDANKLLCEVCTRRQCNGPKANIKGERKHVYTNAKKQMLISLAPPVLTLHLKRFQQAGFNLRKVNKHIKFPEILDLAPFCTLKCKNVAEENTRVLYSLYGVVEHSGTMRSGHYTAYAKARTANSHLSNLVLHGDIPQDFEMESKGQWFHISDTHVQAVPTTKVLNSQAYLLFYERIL
Sequence of UCHL1 (P09936 whole entry, looked up): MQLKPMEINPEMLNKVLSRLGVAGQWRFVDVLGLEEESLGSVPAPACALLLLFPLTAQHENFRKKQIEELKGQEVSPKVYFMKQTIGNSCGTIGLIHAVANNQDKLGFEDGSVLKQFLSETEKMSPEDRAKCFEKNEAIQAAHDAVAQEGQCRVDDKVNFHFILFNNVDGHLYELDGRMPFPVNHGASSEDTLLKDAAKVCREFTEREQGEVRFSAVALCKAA
Sequence of USP10 (Q14694 whole entry): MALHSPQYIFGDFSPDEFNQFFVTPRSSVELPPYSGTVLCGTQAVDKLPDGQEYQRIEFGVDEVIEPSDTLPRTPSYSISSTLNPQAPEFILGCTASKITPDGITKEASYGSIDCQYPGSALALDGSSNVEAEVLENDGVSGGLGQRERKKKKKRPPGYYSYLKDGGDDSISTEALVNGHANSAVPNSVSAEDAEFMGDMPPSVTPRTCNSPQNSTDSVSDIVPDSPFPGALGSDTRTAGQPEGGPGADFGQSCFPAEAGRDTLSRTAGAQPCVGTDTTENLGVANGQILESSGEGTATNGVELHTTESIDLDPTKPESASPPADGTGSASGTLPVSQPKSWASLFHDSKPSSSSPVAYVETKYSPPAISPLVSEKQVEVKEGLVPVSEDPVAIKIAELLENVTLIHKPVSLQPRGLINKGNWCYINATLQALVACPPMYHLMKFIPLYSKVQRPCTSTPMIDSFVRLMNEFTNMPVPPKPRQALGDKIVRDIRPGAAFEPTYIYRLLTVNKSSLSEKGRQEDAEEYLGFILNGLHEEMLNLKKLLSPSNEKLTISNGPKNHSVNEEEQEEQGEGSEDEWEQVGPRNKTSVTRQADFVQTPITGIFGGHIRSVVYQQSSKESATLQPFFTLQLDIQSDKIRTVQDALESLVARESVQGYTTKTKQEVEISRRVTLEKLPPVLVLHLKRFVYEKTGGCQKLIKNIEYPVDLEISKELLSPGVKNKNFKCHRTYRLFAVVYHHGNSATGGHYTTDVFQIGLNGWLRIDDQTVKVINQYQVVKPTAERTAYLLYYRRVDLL

CN(C)C(=O)c1ccc(NC(=O)CCl)cc1
inactive: [1] -0.253 | [2] -0.664 | [3] -0.106 | [4] -0.259 | [6] -0.282 | [7] -0.194 | [8] -0.0447 | [9] 0.0049 | [10] -0.712
active: [5] -1.46
